Assay results published in PubChem BioAssay AID547 (Emory University Molecular Libraries Screening Center, 2006).
Where “and” joins values, the source holds several entries; their conditions need not be identical. Equal entries are not always repeated. The whole screen tested about 1,300 compounds, of which about 10 (0.8%) were called active. The rule behind the calls is not given here. For the sample, actives were picked, then their nearest neighbours and some compounds at random.

These compounds were tested against Chaperone protein DnaK (Escherichia coli (strain K12)) (UniProt P0A6Y8) (assay: E. coli DnaK chaperone inhibitors, primary screen, luminescence, E. coli K12 (AID 547;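 note: tested at 10 µM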)). Details: DnaK chaperone assay, luminescence read-out; stronger effect = lower value.

Row | SMILES | luminescence
1 | OC[C@H]1O[C@@H](n2cnc3c(Nc4ccccc4)ncnc32)C(O)[C@H]1O (stereo partly specified) | 2.3e+06 cps (inactive)
2 | O=C1NC(c2cccc([N+](=O)[O-])c2)=CCN1c1ccccc1O | 3e+06 cps (inactive)
3 | O=C(c1ccccc1)c1ccc2n1CCC2C(=O)O (stereo unspecified) | 2.9e+06 cps (inactive)
4 | CCn1c(=O)[nH]c2cc(Cl)c(Cl)cc21 | 3.1e+06 cps (inactive)
5 | O=C(OCCN1CCCCC1)c1c[nH]c2ccccc12 | 2.9e+06 cps (inactive)
6 | C=CCc1ccccc1OCC(O)CNC(C)C (stereo unspecified) | 2.8e+06 cps (inactive)
7 | CC(N)C1CCC(C(=O)Nc2ccncc2)CC1 (stereo unspecified) | 2.8e+06 cps (inactive)
8 | COC(=O)C(N)Cc1ccc(Cl)cc1 (stereo unspecified) | 2.2e+06 cps (inactive)
9 | N[C@@H](Cc1c[nH]c2ccccc12)C(=O)O | 2.2e+06 cps (inactive)
10 | O=C(O)c1cc2cc(Cc3cccnc3)ccc2o1 | 3.2e+06 cps (inactive)
11 | CN1C2CCC1CC(OC(=O)c1c[nH]c3ccccc13)C2 (stereo unspecified) | 2.3e+06 cps (inactive)
12 | CCCCCCCCCCCCCCCCCCOC[C@H](COP(=O)([O-])OCC[N+](C)(C)C)OC | 2.6e+06 cps (inactive)
13 | O=C(CCc1ccc(O)cc1)c1c(O)cc(O)cc1O | 2.4e+06 cps (inactive)
14 | CCCCOC(=O)NS(=O)(=O)c1sc(CC(C)C)cc1-c1ccc(Cn2c(CC)nc3c(C)cc(C)nc32)cc1 | 2.5e+06 cps (inactive)
15 | COc1cc(C(O)CO)ccc1O (stereo unspecified) | 2.8e+06 cps (inactive)
16 | COc1ccc(-c2ccc(N)[n+](CCCC(=O)O)n2)cc1 | 2.3e+06 cps (inactive)
17 | O=C(O)C1=CC(=C(c2ccc(O)c(C(=O)O)c2)c2ccc(O)c(C(=O)O)c2)C=CC1=O | 1.2e+06 cps (active)
18 | NCC(O)C1CCCCCCC1 (stereo unspecified) | 2.9e+06 cps (inactive)
19 | C#C[C@]1(O)CC[C@H]2[C@@H]3CCC4=Cc5oncc5CC4(C)[C@H]3CCC21C (stereo partly specified) | 3e+06 cps (inactive)
20 | CC1CNCCN1S(=O)(=O)c1cccc2cnccc12 (stereo unspecified) | 3.1e+06 cps (inactive) and 2.6e+06 cps (inactive)
21 | N#CC(Cc1ccc(O)c(O)c1)C(=O)N1CCc2ccccc21 (stereo unspecified) | 2.2e+06 cps (inactive)

Row | SMILES | luminescence
22 | C=CC[C@H](N)C(=O)O | 2.5e+06 cps (inactive)
23 | CC1(NCC(O)COc2cccc3[nH]ccc23)CCC(C(C)(C)NC(=O)CBr)CC1 (stereo unspecified) | 2.2e+06 cps (inactive)
24 | Cc1cc(C)c(NC(=O)C[C@H](CC(=O)O)c2cccc3ccccc23)c(C(=O)N2CCC3(CCCC3)CC2)c1 | 2.4e+06 cps (inactive)
25 | CCCCN1CCC(COC(=O)c2cc(Cl)c(N)c3c2OCCO3)CC1 | 2.2e+06 cps (inactive)
26 | Cn1c(=O)[nH]c2ncn(C)c2c1=O | 2.8e+06 cps (inactive)
27 | O=C(O)C1=CCCNC1 | 2.8e+06 cps (inactive)
28 | O=C(O)c1ccccc1Nc1ccccc1 | 2.2e+06 cps (inactive)
29 | O=C(O)/C(=C/c1c(C(=O)O)[nH]c2cc(Cl)cc(Cl)c12)c1ccccc1 | 2.5e+06 cps (inactive)
30 | COc1cc2nc(N3CCN(C(=O)OCc4ccccc4)C(C(=O)NC(C)(C)C)C3)nc(N)c2cc1OC (stereo unspecified) | 2.3e+06 cps (inactive)
31 | CNC(=O)[C@H]1O[C@@H](n2cnc3c(N)ncnc32)C(O)[C@H]1O (stereo partly specified) | 2.5e+06 cps (inactive)
32 | CCCCCCCCCC[Si](C)(C)CCC(=O)NC(Cc1ccc(C)cc1)c1ccccc1 (stereo unspecified) | 2.8e+06 cps (inactive)
33 | Oc1cc(O)c2c(c1)O[C@H](c1ccc(O)c(O)c1)[C@@H](O)C2 | 2.8e+06 cps (inactive)
34 | O=c1cc(-c2ccccc2)[nH]c2nc(Cl)ccc12 | 2.7e+06 cps (inactive)
35 | OC[C@H]1O[C@@H](n2cnc3c(NCCc4ccccc4)ncnc32)C(O)[C@H]1O (stereo partly specified) | 2.2e+06 cps (inactive)
36 | COc1ccc(/C=C/C(=O)Nc2ccccc2C(=O)O)cc1OC | 1.6e+06 cps (active)
37 | CN1CCCC1CCOC(C)(c1ccccc1)c1ccc(Cl)cc1 (stereo unspecified) | 2.5e+06 cps (inactive)
38 | CCSC(=N)N | 2.4e+06 cps (inactive)
39 | CCC1(O)CC2CN(CCc3c([nH]c4ccccc34)[C@@](C(=O)OC)(c3cc4c(cc3OC)N(C)C3[C@]45CCN4CC=C[C@@](CC)([C@@H](OC(C)=O)[C@]3(O)C(=O)OC)[C@H]45)C2)C1 (stereo partly specified) | 2.4e+06 cps (inactive)
40 | O=C1N=C(O)CN1/N=C/c1ccc(-c2ccc([N+](=O)[O-])cc2)o1 | 3e+06 cps (inactive)
41 | CCNC(=O)[C@H]1O[C@@H](n2cnc3c(N)nc(NCCc4ccc(CCC(=O)O)cc4)nc32)C(O)[C@H]1O (stereo partly specified) | 2.4e+06 cps (inactive)
42 | N=S(=O)(O)Cc1noc2ccccc12 | 2.1e+06 cps (inactive)

Row | SMILES | luminescence
43 | OCc1ccc(-c2nn(Cc3ccccc3)c3ccccc23)o1 | 2.1e+06 cps (inactive)
44 | C[C@@H]1C(=O)NC2=Nc3cccc(Cl)c3CN21 | 2.4e+06 cps (inactive)
45 | CC(=O)N[C@H](C(=O)O)C(C)(C)SN=O | 2.5e+06 cps (inactive)
46 | NCCc1cnc[nH]1 | 3.3e+06 cps (inactive)
47 | Nc1ccc(N2C(=O)c3ccccc3C2=O)c(Cl)c1 | 2.7e+06 cps (inactive)
48 | Cn1cnc2c(NC3CCCC3)ncnc21 | 2.5e+06 cps (inactive)
49 | CN(C)c1nc(N(C)C)nc(N(C)C)n1 | 2.4e+06 cps (inactive)
50 | CCCC(=O)NCCc1c2n(c3ccc(OC)cc13)CCCc1ccccc1-2 | 2.6e+06 cps (inactive)
51 | NC(C(=O)N[C@@H]1C(=O)N2C(C(=O)O)=C(Cl)CS[C@H]12)c1ccccc1 (stereo partly specified) | 2.8e+06 cps (inactive)
52 | Cc1c(C)c2c(c(C)c1O)CCC(C)(CN1CCN(c3cc(N4CCCC4)nc(N4CCCC4)n3)CC1)O2 (stereo unspecified) | 2.6e+06 cps (inactive)
53 | NC(CO)C(=O)NNCc1ccc(O)c(O)c1O (stereo unspecified) | 2.2e+06 cps (inactive)
54 | CC1C(=O)N(C)C(=O)c2nc[nH]c21 (stereo unspecified) | 2.4e+06 cps (inactive)
55 | C=C[C@H]1CN2CCC1C[C@@H]2[C@@H](O)c1ccnc2ccc(OC)cc12 (stereo partly specified) | 2.3e+06 cps (inactive)
56 | N.N.N.N.N.N.N.N.N.N.N.N.N.N.O.O.[Cl-].[Cl-].[Cl-].[Cl-].[Cl-].[Cl-].[Ru+4].[Ru+5].[Ru+5] | 2.1e+06 cps (inactive)
57 | NCCS | 2.4e+06 cps (inactive)
58 | NC1(C(=O)O)CCc2cc(C(=O)O)ccc21 (stereo unspecified) | 2.8e+06 cps (inactive)
59 | O=c1[nH]c2cc([N+](=O)[O-])c([N+](=O)[O-])cc2[nH]c1=O | 3e+06 cps (inactive)
60 | COCc1nc2c([nH]1)c(=O)n(C)c(=O)n2CC(C)C | 2.7e+06 cps (inactive)
61 | NCCCCCCCCCCN | 2.6e+06 cps (inactive)
